The text below walks through data of PubChem BioAssay AID1479146 (National Center for Advancing Translational Sciences (NCATS), 2020).

Results filed as inconclusive are left out. Activity calls are given as the source filed them. Calls follow the shape of the full dose curve.

A short description of the experiment: Confirmatory qHTS for Huh7 cytotoxicity: counterscreen for inhibitors of MERS-S pseudo-typed particle cell entry. Conditions: viability; series mostly up to 57.1 µM; activity change, negative = cytotoxicity: at the top concentration. On the technique in general: Quantitative high-throughput screening tests each substance at several concentrations.
As for `O=C(Nc1ccc([N+](=O)[O-])cc1Cl)c1cc(Cl)ccc1O`, the Potency was 3.83 µM (active).

For `CC(=O)OCC1=C(C(=O)O)N2C(=O)[C@@H](NC(=O)Cc3cccs3)[C@H]2SC1`, the “activity change, negative = cytotoxicity” value is 0% (inactive).

In the case of `CC(C)C[C@H](NC(=O)[C@H](CCc1ccccc1)NC(=O)CN1CCOCC1)C(=O)N[C@@H](Cc1ccccc1)C(=O)N[C@@H](CC(C)C)C(=O)[C@@]1(C)CO1`, the Potency is 0.192 µM (active).

For `CN(C/C=C/c1ccccc1)Cc1cccc2ccccc12`, the “activity change, negative = cytotoxicity” value is -7.41% (inactive).

As to `O=C1c2c(O)ccc(O)c2C(=O)c2c(NCCNCCO)ccc(NCCNCCO)c21`, the Potency was 17.1 µM (active).

For `CCCCCCCCCCCCOCCOCCOCCOCCOCCOCCOCCOCCOCCO`, the “activity change, negative = cytotoxicity” value is -10.8% (inactive).

Take `C=CC(=O)Nc1cc(Nc2nccc(-c3cn(C)c4ccccc34)n2)c(OC)cc1N(C)CCN(C)C`: the Potency was 10.8 µM (active).

With `CCCN1C[C@H](C)[C@@H](O)[C@](C)(O)[C@@H](CC)OC(=O)[C@H](C)[C@@H](O[C@H]2C[C@@](C)(OC)[C@@H](O)[C@H](C)O2)C(C)[C@@H](O[C@@H]2O[C@H](C)C[C@H](N(C)C)[C@H]2O)[C@](C)(O)C[C@H]1C` (some centres not stated), the “activity change, negative = cytotoxicity” value was -7.32% (inactive).

For `N/C(=N\N=C\c1ccc(Cl)cc1)N/N=C/c1ccc(Cl)cc1`, the “activity change, negative = cytotoxicity” value is -18.1% (inactive).

Turning to `CN(C)CCC=C1c2ccccc2C(C)(C)c2ccccc21`, the “activity change, negative = cytotoxicity” value was -3.85% (inactive).

Turning to `CC[C@H](C)C(=O)O[C@H]1C[C@@H](C)C=C2C=C[C@H](C)[C@H](CC[C@@H]3C[C@@H](O)CC(=O)O3)[C@H]21`, the “activity change, negative = cytotoxicity” value is -14.4% (inactive).

As to `CCCCCCNC(=O)n1cc(F)c(=O)[nH]c1=O`, the “activity change, negative = cytotoxicity” value was -9.95% (inactive).

Turning to `CC(C)OC(=O)OCOP(=O)(CO[C@H](C)Cn1cnc2c(N)ncnc21)OCOC(=O)OC(C)C`, the “activity change, negative = cytotoxicity” value was -12.7% (inactive).

As to `CCCCCCOC(=O)NC(=N)c1ccc(NCc2nc3cc(C(=O)N(CCC(=O)OCC)c4ccccn4)ccc3n2C)cc1`, the “activity change, negative = cytotoxicity” value was 0% (inactive).

Consider `COc1cc([C@@H]2c3cc4c(cc3C(O[C@@H]3O[C@@H]5CO[C@@H](c6cccs6)OC5[C@H](O)[C@H]3O)C3COC(=O)[C@@H]32)OCO4)cc(OC)c1O` (some centres not stated), for which the Potency was 5.41 µM (active).

For `Cc1cc(-n2c(=O)[nH]c(=O)n(C)c2=O)ccc1Oc1ccc(S(=O)(=O)C(F)(F)F)cc1`, the “activity change, negative = cytotoxicity” value is -28% (inactive).

As for `CCCCc1oc2ccccc2c1C(=O)c1cc(I)c(OCCN(CC)CC)c(I)c1`, the “activity change, negative = cytotoxicity” value is -7.39% (inactive).

For `CN1CCC(=C2c3ccccc3C=Cc3ccccc32)CC1`, the “activity change, negative = cytotoxicity” value was -2% (inactive).

As for `COc1cccc2c1C(=O)c1c(O)c3c(c(O)c1C2=O)C[C@@](O)(C(C)=O)C[C@@H]3O[C@H]1C[C@H](N)[C@H](O)[C@H](C)O1`, the Potency is 6.07 µM (active).

As for `CN1CCC(=C2c3ccccc3CCc3sccc32)CC1`, the “activity change, negative = cytotoxicity” value was 0% (inactive).

Regarding `COc1cc2nccc(Oc3ccc(NC(=O)NC4CC4)c(Cl)c3)c2cc1C(N)=O`, the “activity change, negative = cytotoxicity” value was -19% (inactive).

Consider `COc1cccc2c1C(=O)c1c(O)c3c(c(O)c1C2=O)C[C@@](O)(C(=O)CO)CC3OC1CC(N2CCOC(OC)C2)C(O)C(C)O1` (some centres not stated), for which the Potency was 0.136 µM (active).

On to `CCN(CC)CCNC(=O)c1c(C)[nH]c(/C=C2\C(=O)Nc3ccc(F)cc32)c1C`, for which the Potency was 27.1 µM (active).

As for `Cc1nnc2n1-c1sc(CCc3ccc(CC(C)C)cc3)cc1C(c1ccccc1Cl)=NC2C` (configuration not stated), the “activity change, negative = cytotoxicity” value was -18.8% (inactive).

For the compound `C=C(C)[C@H]1Cc2c(ccc3c2O[C@@H]2COc4cc(OC)c(OC)cc4[C@@H]2C3=O)O1`, the Potency was 6.81 µM (active).

With `COc1cccc2c1C(=O)c1c(O)c3c(c(O)c1C2=O)C[C@@](O)(C(=O)CO)C[C@@H]3O[C@H]1C[C@H](N)[C@@H](O)[C@H](C)O1`, the Potency was 2.15 µM (active).

On to `CCc1c2c(nc3ccc(OC(=O)N4CCC(N5CCCCC5)CC4)cc13)-c1cc3c(c(=O)n1C2)COC(=O)[C@]3(O)CC`, for which the “activity change, negative = cytotoxicity” value is 0% (inactive).
